What all share (experiment): universal protein binding microarray (PBM); transcription factors of Arabidopsis thaliana; high values mean tight binding
Holding throughout (details): protein: recombinant; tags: GST; chain copies: 2; dsDNA, one strand shown

The target of one experiment is T1, GST-ANAC092(1-176) (Arabidopsis thaliana, UniProt Q9FKA0 1-176).
T1 sequence: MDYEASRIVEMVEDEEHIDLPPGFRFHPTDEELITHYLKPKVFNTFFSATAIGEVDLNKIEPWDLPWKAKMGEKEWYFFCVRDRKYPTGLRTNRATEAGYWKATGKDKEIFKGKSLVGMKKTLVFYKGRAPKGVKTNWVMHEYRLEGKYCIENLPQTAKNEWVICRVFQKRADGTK
A digest of the protocol: (§1)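 GST-tagged NAC-domain, full-length or DNA-binding-domain proteins were induced in cells, with zinc acetate added for zinc-finger proteins. They were purified on glutathione–Sepharose 4B and quantified by A280 or anti-GST western blot. Each was applied at 200 to 500 nM final, in duplicate, to custom all-10-mer Agilent 4 × 180K arrays made double-stranded by primer extension, with gapped and ungapped 8-mers scored. Binding is the normalised enrichment score (E-score).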

The target in a further experiment is GST-NTL6(1-168) (Arabidopsis thaliana, UniProt Q9SCK6 1-168). A digest of the protocol:
as §1

The next experiment has as its target T2, GST-ANAC019 NAC domain (Arabidopsis thaliana, UniProt Q9C932 14-162).
T2 sequence: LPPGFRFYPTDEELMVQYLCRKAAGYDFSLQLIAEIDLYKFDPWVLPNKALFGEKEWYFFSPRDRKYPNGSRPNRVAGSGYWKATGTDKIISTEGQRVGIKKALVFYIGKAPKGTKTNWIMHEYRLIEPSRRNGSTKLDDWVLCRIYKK
In a few lines: as §1

The target of the next experiment is T3, GST-ANAC055(1-171) (Arabidopsis thaliana, UniProt Q9LDY8 1-171).
T3 sequence: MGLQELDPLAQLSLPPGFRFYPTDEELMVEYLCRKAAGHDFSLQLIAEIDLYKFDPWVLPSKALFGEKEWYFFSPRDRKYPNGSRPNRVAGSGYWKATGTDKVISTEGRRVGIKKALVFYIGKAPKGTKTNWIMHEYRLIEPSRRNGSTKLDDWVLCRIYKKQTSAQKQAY
In a few lines:
as §1

For a further experiment, the target named is T4, GST-ATAF1 NAC domain (Arabidopsis thaliana, UniProt Q39013 7-158).
T4 sequence: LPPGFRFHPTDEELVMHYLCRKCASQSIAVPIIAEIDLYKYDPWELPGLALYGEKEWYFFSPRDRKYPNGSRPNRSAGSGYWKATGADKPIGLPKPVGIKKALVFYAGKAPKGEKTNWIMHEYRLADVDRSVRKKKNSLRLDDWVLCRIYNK
A digest of the protocol: as §1

Experiment [1] deals with T5, GST-ANAC092(1-285) full length (Arabidopsis thaliana, UniProt Q9FKA0 1-285).
T5 sequence: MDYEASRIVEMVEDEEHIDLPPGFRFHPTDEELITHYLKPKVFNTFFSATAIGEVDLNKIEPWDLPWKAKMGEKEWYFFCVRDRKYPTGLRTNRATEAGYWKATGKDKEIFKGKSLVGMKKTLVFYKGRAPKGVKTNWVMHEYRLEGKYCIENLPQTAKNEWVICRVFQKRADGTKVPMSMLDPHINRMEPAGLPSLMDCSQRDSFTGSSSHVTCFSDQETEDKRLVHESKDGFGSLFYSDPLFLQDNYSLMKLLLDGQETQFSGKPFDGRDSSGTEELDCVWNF
In a few lines:
as §1

The target of another experiment is T6, GST-NAP(1-166) (Arabidopsis thaliana, UniProt O49255 1-166).
T6 sequence: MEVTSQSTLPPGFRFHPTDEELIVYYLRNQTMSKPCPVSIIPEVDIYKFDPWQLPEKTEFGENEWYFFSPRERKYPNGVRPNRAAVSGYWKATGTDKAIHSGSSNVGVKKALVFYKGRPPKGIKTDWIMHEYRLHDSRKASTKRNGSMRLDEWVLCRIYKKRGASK
In a few lines:
as §1

The target in the next experiment is T7, GST-NST2(1-184) (Arabidopsis thaliana, UniProt Q9M274 1-184).
T7 sequence: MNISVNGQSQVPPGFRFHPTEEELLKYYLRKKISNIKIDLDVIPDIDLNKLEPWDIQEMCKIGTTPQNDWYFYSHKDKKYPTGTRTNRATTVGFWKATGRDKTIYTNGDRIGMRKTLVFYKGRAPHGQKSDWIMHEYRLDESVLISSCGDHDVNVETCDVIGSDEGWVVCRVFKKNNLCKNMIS
A digest of the protocol:
as §1

The target in another experiment is T8, GST-NTL8 NAC domain (Arabidopsis thaliana, UniProt Q9XIN7 14-156).
T8 sequence: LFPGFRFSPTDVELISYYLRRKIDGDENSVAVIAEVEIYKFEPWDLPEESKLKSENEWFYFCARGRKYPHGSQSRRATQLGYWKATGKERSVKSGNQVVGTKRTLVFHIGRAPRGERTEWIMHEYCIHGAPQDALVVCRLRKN
In a few lines:
as §1

The next experiment addresses T9, GST-SND1(1-203) (Arabidopsis thaliana, UniProt Q9LPI7 1-203).
T9 sequence: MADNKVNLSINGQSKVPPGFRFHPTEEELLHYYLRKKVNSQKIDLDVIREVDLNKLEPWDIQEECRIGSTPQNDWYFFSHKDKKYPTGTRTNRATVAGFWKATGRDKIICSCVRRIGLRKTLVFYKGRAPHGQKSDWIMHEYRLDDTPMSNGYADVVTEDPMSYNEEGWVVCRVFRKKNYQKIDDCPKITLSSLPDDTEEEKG
In a few lines:
as §1

For the next experiment, the target named is T10, GST-VND3 NAC domain (Arabidopsis thaliana, UniProt Q9FH59 12-162).
T10 sequence: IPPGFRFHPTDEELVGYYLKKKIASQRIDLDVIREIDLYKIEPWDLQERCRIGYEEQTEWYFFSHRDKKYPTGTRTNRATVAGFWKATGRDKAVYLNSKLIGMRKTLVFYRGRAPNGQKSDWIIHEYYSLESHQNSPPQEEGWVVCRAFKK
In a few lines:
as §1

For the next experiment, the target named is T11, GST-VND7 NAC domain (Arabidopsis thaliana, UniProt Q9C8W9 9-158).
T11 sequence: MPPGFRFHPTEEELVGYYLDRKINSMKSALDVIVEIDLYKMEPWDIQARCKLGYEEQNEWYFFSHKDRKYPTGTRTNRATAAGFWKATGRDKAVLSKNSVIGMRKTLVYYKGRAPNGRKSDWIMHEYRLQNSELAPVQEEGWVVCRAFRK
A digest of the protocol: as §1

Sequence of GST-NTL6(1-168) (Q9SCK6 1-168): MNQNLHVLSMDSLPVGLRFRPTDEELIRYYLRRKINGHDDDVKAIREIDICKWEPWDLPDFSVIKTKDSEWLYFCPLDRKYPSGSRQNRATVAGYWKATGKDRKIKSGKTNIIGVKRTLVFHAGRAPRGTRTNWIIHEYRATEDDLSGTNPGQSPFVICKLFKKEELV

As for ACGAGAAA, the binding signal in the experiment with GST-ANAC092(1-176) was found to be 0.249 E-score; with GST-NTL6(1-168), 0.265 E-score; with GST-ANAC019 NAC domain, 0.324 E-score; with GST-ANAC055(1-171) it was 0.419 E-score; with GST-ATAF1 NAC domain, 0.184 E-score; in experiment [1], 0.141 E-score. Also, the binding signal with GST-NAP(1-166) amounted to 0.206 E-score; in the experiment with GST-NST2(1-184) it was 0.188 E-score; with GST-NTL8 NAC domain, 0.124 E-score; with GST-SND1(1-203), 0.151 E-score; with GST-VND3 NAC domain it was 0.276 E-score; in the experiment with GST-VND7 NAC domain, 0.302 E-score.
For AAGCGTAA, the binding signal with GST-ANAC092(1-176) turned out to be 0.214 E-score; with GST-NTL6(1-168), 0.0576 E-score; with GST-ANAC019 NAC domain, 0.168 E-score; with GST-ANAC055(1-171), 0.0793 E-score; in the experiment with GST-ATAF1 NAC domain it was 0.175 E-score; in [1] it was 0.3 E-score. Moreover, the binding signal in the experiment with GST-NAP(1-166) was 0.119 E-score; with GST-NST2(1-184), 0.212 E-score; in the experiment with GST-SND1(1-203) it was 0.426 E-score; with GST-VND3 NAC domain it was 0.13 E-score; with GST-VND7 NAC domain, 0.115 E-score.
Consider ATTGAGTA, for which the binding signal with GST-ANAC092(1-176) was determined as 0.329 E-score; in the experiment with GST-NTL6(1-168) it was 0.135 E-score; with GST-ANAC019 NAC domain, 0.143 E-score; with GST-ANAC055(1-171), 0.176 E-score; with GST-ATAF1 NAC domain it was 0.251 E-score; in experiment [1], 0.365 E-score. Further, the binding signal amounted to 0.0897 E-score with GST-NAP(1-166); 0.312 E-score with GST-NST2(1-184); 0.129 E-score with GST-NTL8 NAC domain; 0.404 E-score in the experiment with GST-SND1(1-203); 0.282 E-score with GST-VND3 NAC domain; 0.258 E-score with GST-VND7 NAC domain.
Consider GCGTGTAA, for which the binding signal with GST-ANAC092(1-176) amounted to 0.444 E-score; in the experiment with GST-NTL6(1-168), 0.0655 E-score; in the experiment with GST-ANAC019 NAC domain, 0.297 E-score; with GST-ANAC055(1-171), 0.222 E-score; in the experiment with GST-ATAF1 NAC domain, 0.201 E-score; in experiment [1], 0.438 E-score. Besides, the binding signal with GST-NAP(1-166) was 0.155 E-score; with GST-NST2(1-184), 0.275 E-score; with GST-SND1(1-203) it was 0.347 E-score; with GST-VND3 NAC domain, 0.246 E-score; with GST-VND7 NAC domain it was 0.2 E-score.
For the sequence GTACGTTA, the binding signal in the experiment with GST-ANAC092(1-176) was 0.42 E-score; with GST-NTL6(1-168) it was 0.0779 E-score; with GST-ANAC019 NAC domain it was 0.0888 E-score; in the experiment with GST-ANAC055(1-171), 0.226 E-score; with GST-ATAF1 NAC domain, 0.325 E-score; in experiment [1], 0.426 E-score. For the same sequence, the binding signal with GST-NAP(1-166) is 0.173 E-score; with GST-NST2(1-184), 0.316 E-score; with GST-SND1(1-203) it was 0.415 E-score; in the experiment with GST-VND3 NAC domain it was 0.253 E-score; in the experiment with GST-VND7 NAC domain, 0.148 E-score.
Turning to GCAAGGAA, the binding signal was determined as 0.345 E-score in the experiment with GST-ANAC092(1-176); 0.418 E-score with GST-NTL6(1-168); 0.185 E-score with GST-ANAC019 NAC domain; 0.211 E-score with GST-ANAC055(1-171); 0.18 E-score in the experiment with GST-ATAF1 NAC domain; 0.371 E-score in experiment [1]. The binding signal with GST-NAP(1-166) was determined as 0.133 E-score; with GST-NST2(1-184), 0.175 E-score; in the experiment with GST-NTL8 NAC domain, 0.431 E-score; with GST-SND1(1-203), 0.276 E-score; in the experiment with GST-VND3 NAC domain, 0.187 E-score; with GST-VND7 NAC domain, 0.229 E-score.
Turning to TAACGTGA, the binding signal with GST-ANAC092(1-176) turned out to be 0.42 E-score; with GST-NTL6(1-168) it was 0.0647 E-score; with GST-ANAC019 NAC domain, 0.144 E-score; with GST-ANAC055(1-171) it was 0.213 E-score; with GST-ATAF1 NAC domain, 0.208 E-score; in [1] it was 0.419 E-score. Besides, the binding signal came out at 0.168 E-score in the experiment with GST-NAP(1-166); 0.257 E-score with GST-NST2(1-184); 0.385 E-score in the experiment with GST-SND1(1-203); 0.251 E-score in the experiment with GST-VND3 NAC domain; 0.0561 E-score in the experiment with GST-VND7 NAC domain.
